From PubChem BioAssay (Tox21)
“And” between values parts separate entries of the source, which are not always exact repeats. Equal entries are not always repeated. Results filed as inconclusive are left out. Where a structure was tested more than once in an assay, its records may differ in their call. The source made the active and inactive calls. Unless noted, calls follow the shape of the dose curve; as a rule, active = well fitted curve in the direction sought with a large enough effect in the repeat runs; inconclusive = weak or mixed curves; inactive = no such curve, though single readings can be large; an effect the other way counts as inactive or inconclusive.

Tests used:
[1] = qHTS assay to identify small molecule antagonists of the thyroid receptor (TR) signaling pathway - cell viability counter screen (AID 743064); also: nearly all actives have a fitted effect of over 50% in size; also: potency is read from the fitted curve at half-maximal effect
Outline: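 In rat pituitary GH3.TRE-Luc reporter cells co-exposed to compound and 1 nM T3 for 23.5 h, cytotoxicity was assessed with CellTiter-Fluor in the same wells, read by fluorescence.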

[2] = qHTS assay to identify small molecule antagonists of the thyroid receptor (TR) signaling pathway (AID 743065); also: nearly all actives have a fitted effect of over 55% in size; also: potency is read from the fitted curve at half-maximal effect
Outline: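 Antagonism measured as loss of luciferase signal in GH3 cells stably carrying a TRE-luciferase reporter, co-treated with compound and T3 (1 nM final) for 23.5 h at 37 C. Viability was read in the same well by CellTiter-Fluor.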

[3] = system: thyroid hormone receptor (rat, GH3 cells); assay: qHTS assay to identify small molecule agonists of the thyroid receptor (TR) signaling pathway (AID 743066; calls by dose curve)
[4] = target: Estrogen receptor (Homo sapiens) (UniProt P03372); assay: qHTS assay to identify small molecule antagonists of the estrogen receptor alpha (ER-alpha) signaling pathway (AID 743069; active = well fitted curve in the direction sought with a large enough effect in the signal ratio in the repeat runs, not every such curve was filed as active; the % refers to the signal ratio)
Outline: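 ER-alpha-UAS-bla GripTite HEK293 line; 2% charcoal-stripped FBS overnight; plated, 4 hr 37C/5% CO2; cpd in DMSO + 17beta-estradiol, 18 hr 37C; LiveBLAzer B/G FRET substrate 2 hr RT; fluorescence intensity.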

[5] = qHTS assay to identify small molecule antagonists of the estrogen receptor alpha (ER-alpha) signaling pathway - cell viability counter screen (AID 743074; calls by dose curve;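 also: HEK293 cells carrying ER-alpha-UAS-bla reporter stimulated with 17beta-estradiol; nearly all actives have a fitted effect of over 45% in size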)
[6] = target: Estrogen receptor (Homo sapiens) (UniProt P03372); assay: qHTS assay to identify small molecule agonists of the estrogen receptor alpha (ER-alpha) signaling pathway (AID 743075; calls by dose curve;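 also: HEK293 GripTite cells with ER-alpha and UAS-driven beta-lactamase reporter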)
[7] = target: Estrogen receptor (Homo sapiens) (UniProt P03372); assay: qHTS assay to identify small molecule agonists of the estrogen receptor alpha (ER-alpha) signaling pathway using the BG1 cell line (AID 743079); also: nearly all actives have a fitted effect of over 20% in size
[8] = qHTS assay to identify small molecule antagonists of the estrogen receptor alpha (ER-alpha) signaling pathway using the BG1 cell line (AID 743080; calls by dose curve;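 also: BG1 cells stimulated with 17beta-estradiol alongside compound; nearly all actives have a fitted effect of over 25% in size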; also: potency is read from the fitted curve at half-maximal effect)
Outline: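 Luciferase inhibition measured with ONE-Glo after 30 min at RT in BG1Luc4E2 cells given test compounds and 17beta-estradiol for 21.5 h at 37 C; CellTiter-Fluor viability read in the same wells beforehand.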

[9] = qHTS assay to identify small molecule antagonists of the estrogen receptor alpha (ER-alpha) signaling pathway using the BG1 cell line - cell viability counter screen (AID 743081);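 also: compound given together with 17beta-estradiol as the ER stimulus; series mostly up to about 70 µM; nearly all actives have a fitted effect of over 45% in size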
[10] = target: Aromatase (Homo sapiens) (UniProt P11511); assay: qHTS assay to identify aromatase inhibitors (AID 743083); also: nearly all actives have a fitted effect of over 55% in size; also: potency is read from the fitted curve at half-maximal effect
[11] = qHTS assay to identify aromatase inhibitors - cell viability counter screen (AID 743084);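 also: cells stimulated with testosterone during compound exposure; nearly all actives have a fitted effect of over 55% in size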; also: potency is read from the fitted curve at half-maximal effect
[12] = target: Aryl hydrocarbon receptor (Homo sapiens) (UniProt P35869); assay: qHTS assay to identify small molecule that activate the aryl hydrocarbon receptor (AhR) signaling pathway (AID 743085); also: nearly all actives have a fitted effect of over 15% in size; also: potency is read from the fitted curve at half-maximal effect;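 as to activation: HG2L7.5c1 human HepG2 liver cells with stably integrated DRE-driven firefly reporter; series mostly up to about 70 µM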
Outline: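 AhR agonist activity is inferred from enhanced light output of a DRE-controlled firefly luciferase reporter in HepG2 cells, measured with ONE-Glo following 24 h treatment at 37C.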

[13] = qHTS assay to identify small molecule that activate the aryl hydrocarbon receptor (AhR) signaling pathway - cell viability counter screen (AID 743086);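 also: HepG2 liver cells carrying the AhR DRE luciferase reporter; series mostly up to about 70 µM; nearly all actives have a fitted effect of over 45% in size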
Outline: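 Cytotoxicity counter screen: CellTiter-Fluor signal (30 min, 37 C) in 4000 HepG2 cells/well carrying the DRE-luciferase reporter, following 24 h compound exposure at 37 C.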

[14] = target: Peroxisome proliferator-activated receptor gamma (Homo sapiens) (UniProt P37231); assay: qHTS assay to identify small molecule agonists of the peroxisome proliferator-activated receptor gamma (PPARg) signaling pathway (AID 743094; active = well fitted activation curve with a large enough effect in the signal ratio in the repeat runs, not every such curve was filed as active; the % refers to the signal ratio)
Outline: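 Compounds dissolved in DMSO were added to PPARg UAS-bla HEK293H cells for 17 h at 37C, and reporter expression was quantified by fluorescence intensity after 1 h with LiveBLAzer B/G FRET substrate.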

[15] = target: Peroxisome proliferator-activated receptor gamma (Homo sapiens) (UniProt P37231); assay: qHTS assay to identify small molecule antagonists of the peroxisome proliferator-activated receptor gamma (PPARg) signaling pathway (AID 743191; calls by dose curve; also: series mostly up to about 63 µM; nearly all actives have a fitted effect of over 30% in size)
Outline: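 Beta-lactamase reporter under UAS control in HEK293H PPARg-bla cells; compound treatment 17 h at 37C. Read-out: fluorescence intensity after 1 h room-temperature incubation with LiveBLAzer B/G FRET substrate.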

[16] = qHTS assay to identify small molecule antagonists of the peroxisome proliferator-activated receptor gamma (PPARg) signaling pathway - cell viability counter screen (AID 743194); also: nearly all actives have a fitted effect of over 55% in size
Outline: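 Viability was measured as CellTiter-Glo luminescence in GeneBLAzer PPARg UAS-bla HEK293H cells. These cells had been exposed 17 h at 37 C to compounds together with rosiglitazone at 50 nM final, with the beta-lactamase readout taken in the same wells.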

[17] = qHTS assay for small molecule agonists of the antioxidant response element (ARE) signaling pathway - cell viability counter screen (AID 743203; calls by dose curve; also: nearly all actives have a fitted effect of over 55% in size; also: potency is read from the fitted curve at half-maximal effect)
Outline: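 Following 16 hrs of compound treatment at 37C, HepG2 cells with an ARE-controlled beta-lactamase gene were lysed with CellTiter-Glo. Luminescence was read after 30 min at room temperature.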

[18] = qHTS assay for small molecule activators of the heat shock response signaling pathway - cell viability counter screen (AID 743209); also: nearly all actives have a fitted effect of over 50% in size; also: potency is read from the fitted curve at half-maximal effect
Outline: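 Readout: CellTiter-Glo luminescence, 30 min at room temperature. System: HSE-bla HeLa cells, 1500/well, plated overnight. Treatment: compounds in DMSO, 5 h at 37 C.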

[19] = qHTS assay for small molecule activators of the heat shock response signaling pathway (AID 743210; active = well fitted activation curve with a large enough effect in the signal ratio in the repeat runs, with a control signal flat, not every such curve was filed as active; the % refers to the signal ratio; also: potency is read from the fitted curve at half-maximal effect;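 as to activation: HeLa cells with beta-lactamase reporter driven by heat shock elements; series mostly up to about 63 µM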)
Outline: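 HeLa HSE-bla cells, overnight plating; cpd in DMSO 5 h, 37 C; LiveBLAzer B/G FRET substrate 2.5 h RT; fluorescence intensity read.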

[20] = qHTS assay for small molecule agonists of the antioxidant response element (ARE) signaling pathway (AID 743202; active = well fitted activation curve with a large enough effect in the signal ratio in the repeat runs, not every such curve was filed as active; the % refers to the signal ratio; also: potency is read from the fitted curve at half-maximal effect)
Outline: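 Quantitative high-throughput format in HepG2 cells bearing an integrated ARE-beta-lactamase reporter. Compound exposure lasted 16 h at 37 C, and fluorescence was read 2 h after adding LiveBLAzer B/G substrate at room temperature.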

Measured: Potency

Peroxisome proliferator-activated receptor gamma (Homo sapiens), sequence (P37231 whole entry, looked up): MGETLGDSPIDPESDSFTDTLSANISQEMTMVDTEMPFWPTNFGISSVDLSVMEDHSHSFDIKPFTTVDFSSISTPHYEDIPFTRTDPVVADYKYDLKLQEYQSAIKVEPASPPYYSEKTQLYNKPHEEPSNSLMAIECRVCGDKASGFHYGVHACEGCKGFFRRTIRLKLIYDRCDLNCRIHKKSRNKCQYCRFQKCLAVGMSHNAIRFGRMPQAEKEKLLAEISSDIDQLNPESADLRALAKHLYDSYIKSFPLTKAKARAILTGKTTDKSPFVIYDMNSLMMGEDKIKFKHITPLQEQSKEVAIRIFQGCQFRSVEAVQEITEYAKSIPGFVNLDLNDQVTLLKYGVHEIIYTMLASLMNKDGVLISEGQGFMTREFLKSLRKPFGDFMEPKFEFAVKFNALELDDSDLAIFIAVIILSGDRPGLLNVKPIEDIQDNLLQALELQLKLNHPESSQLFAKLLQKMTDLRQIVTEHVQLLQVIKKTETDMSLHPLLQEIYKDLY
Aryl hydrocarbon receptor (Homo sapiens), sequence (P35869 whole entry, looked up): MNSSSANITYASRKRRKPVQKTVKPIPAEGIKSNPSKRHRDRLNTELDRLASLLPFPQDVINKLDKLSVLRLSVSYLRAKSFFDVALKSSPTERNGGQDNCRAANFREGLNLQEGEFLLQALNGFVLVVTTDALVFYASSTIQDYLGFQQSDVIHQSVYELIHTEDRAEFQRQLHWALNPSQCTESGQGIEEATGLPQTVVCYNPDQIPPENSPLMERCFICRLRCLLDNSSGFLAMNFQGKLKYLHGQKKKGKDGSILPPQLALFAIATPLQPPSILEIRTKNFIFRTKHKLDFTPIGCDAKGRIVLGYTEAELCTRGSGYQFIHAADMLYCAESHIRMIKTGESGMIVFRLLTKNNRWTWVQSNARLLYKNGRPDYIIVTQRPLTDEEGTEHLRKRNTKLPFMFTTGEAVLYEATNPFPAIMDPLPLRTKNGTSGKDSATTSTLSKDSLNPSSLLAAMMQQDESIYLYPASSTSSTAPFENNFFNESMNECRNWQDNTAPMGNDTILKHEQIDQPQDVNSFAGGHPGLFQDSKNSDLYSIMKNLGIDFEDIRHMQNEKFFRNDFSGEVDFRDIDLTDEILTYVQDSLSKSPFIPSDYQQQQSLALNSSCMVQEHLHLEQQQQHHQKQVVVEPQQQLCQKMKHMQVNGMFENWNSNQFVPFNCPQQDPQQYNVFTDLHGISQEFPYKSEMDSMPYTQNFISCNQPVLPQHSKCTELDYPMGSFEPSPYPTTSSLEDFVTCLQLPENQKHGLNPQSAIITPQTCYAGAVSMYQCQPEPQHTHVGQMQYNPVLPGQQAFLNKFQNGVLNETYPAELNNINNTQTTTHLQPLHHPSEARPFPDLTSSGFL
Aromatase (Homo sapiens), sequence (P11511 whole entry, looked up): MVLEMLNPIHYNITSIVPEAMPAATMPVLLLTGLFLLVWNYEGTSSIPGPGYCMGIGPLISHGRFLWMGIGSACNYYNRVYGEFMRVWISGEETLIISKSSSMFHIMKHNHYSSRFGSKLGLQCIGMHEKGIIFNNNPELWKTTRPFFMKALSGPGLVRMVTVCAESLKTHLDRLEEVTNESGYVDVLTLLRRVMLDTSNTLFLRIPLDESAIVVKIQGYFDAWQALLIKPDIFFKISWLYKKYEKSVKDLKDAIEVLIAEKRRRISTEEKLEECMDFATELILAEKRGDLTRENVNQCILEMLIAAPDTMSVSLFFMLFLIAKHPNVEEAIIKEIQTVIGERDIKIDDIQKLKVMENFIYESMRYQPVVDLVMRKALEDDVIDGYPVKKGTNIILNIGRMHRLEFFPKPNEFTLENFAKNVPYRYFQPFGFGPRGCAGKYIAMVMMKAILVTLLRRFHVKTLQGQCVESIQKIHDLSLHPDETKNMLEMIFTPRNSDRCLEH
Estrogen receptor (Homo sapiens), sequence (P03372 whole entry, looked up): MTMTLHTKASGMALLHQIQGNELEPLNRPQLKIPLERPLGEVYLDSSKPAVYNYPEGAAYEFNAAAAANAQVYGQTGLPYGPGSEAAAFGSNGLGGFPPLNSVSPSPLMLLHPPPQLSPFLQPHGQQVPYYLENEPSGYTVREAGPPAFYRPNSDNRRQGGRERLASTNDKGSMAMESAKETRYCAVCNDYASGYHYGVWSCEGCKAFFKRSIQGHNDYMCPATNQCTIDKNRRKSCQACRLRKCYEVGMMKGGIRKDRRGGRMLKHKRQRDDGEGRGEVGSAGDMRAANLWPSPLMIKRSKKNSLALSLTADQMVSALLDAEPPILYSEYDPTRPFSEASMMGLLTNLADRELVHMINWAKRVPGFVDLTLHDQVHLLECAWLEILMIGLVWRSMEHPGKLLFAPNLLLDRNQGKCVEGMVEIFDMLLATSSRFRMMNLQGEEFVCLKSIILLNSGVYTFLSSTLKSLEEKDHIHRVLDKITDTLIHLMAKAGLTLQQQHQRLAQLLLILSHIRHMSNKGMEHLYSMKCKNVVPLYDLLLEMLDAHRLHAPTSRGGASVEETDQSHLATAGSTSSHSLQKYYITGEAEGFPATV

O=C(Oc1ccccc1)c1ccccc1O
inactive: [1] | [2] | [3] | [4] | [5] | [6] | [7] | [8] | [9] | [10] | [11] | [12] | [13] | [14] | [15] | [16] | [17] | [18] | [19]

NCCCCCC(=O)O
inactive: [1] | [2] | [3] | [4] | [5] | [6] | [7] | [8] | [9] | [10] | [11] | [12] | [13] | [14] | [15] | [17] | [18] | [19]

COc1cc(C(=S)N2CCOCC2)ccc1O
inactive: [1] | [2] | [3] | [5] | [6] | [7] | [8] | [9] | [10] | [11] | [12] | [13] | [16] | [17] | [18]

O=C(O)c1cn(-c2ccc(F)cc2)c2cc(N3CCNCC3)c(F)cc2c1=O
inactive: [1] | [2] | [3] | [5] | [9] | [10] | [11] | [12] | [13] | [16] | [20] | [17] | [18] | [19]

CC1=CC(=O)c2ccccc2C1=O
inactive: [3] | [5] | [9] | [13] | [14]
inactive and 24.3 µM (active): [11]
inactive and 19.3 µM (active): [10]
active: [1] 13.7 µM | [2] 21.1 µM and 13.7 µM | [8] 29.8 µM | [12] 6.68 µM and 24.3 µM | [20] 9.44 µM | [17] 24.3 µM and 29.8 µM | [18] 15.5 µM and 2.66 µM

COC(=O)c1cccc(C(=O)OC)c1
inactive: [1] | [3] | [4] | [5] | [6] | [7] | [8] | [9] | [10] | [11] | [12] | [13] | [14] | [15] | [16] | [20] | [17] | [18] | [19]

O=c1n(CC2CO2)c(=O)n(CC2CO2)c(=O)n1CC1CO1 (centres undefined)
inactive and 48.3 µM (active): [10]
active: [1] 12.1 µM and 27.3 µM | [2] 6.68 µM and 8.58 µM and 4.33 µM | [19] 35.8 µM and 43.6 µM
inactive: [3] | [5] | [6] | [7] | [9] | [12] | [13] | [16] | [17] | [18]
inactive and 34.2 µM (active): [11]
